# The supplement of paper PMC6555819
# Test system: VDR:RXRa (NR concentration 270 nM, RXRa partner concentration 90 nM)
# Assay: PBM binding z-score (relative to random genomic background probes); higher = stronger binding; sequences stand for … in GC…GCGATTGACAGCGTAGAATGAAGG
# Experimental: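 Protein-binding microarray (Agilent 4x180K custom design, double-stranded 60-nt probes: 5' GC cap, 34-nt variable region, 24-nt constant primer region; full probe sequence given). Purified or IVT nuclear receptor:RXRα heterodimers (3:1 NR:RXRα, mostly 270:90 nM) or homodimers were incubated for 1 h in PBS with 2% milk and no ligand, then detected with Alexa488 antibodies. Fluorescence from o1-orientation probes (~5 replicates averaged) was converted to z-scores against 500 random hg19 background probes. Variable regions are seed direct-repeat (DR0–DR5) sites, all their single-nucleotide variants and half-site ablations.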
row,Sequence,PBM binding z-score
1,CAATCTAGGTCACAGAGGTCAAAGTCCGTGCGTA,8.07
2,CCTTACGGGTCACTCAAGGTTATAGCATCGGAGT,5.32
3,AGTCAAAGTTCAGCACGAGGTAACGTAAAGCACG,3.25
4,AGAATGGGGTTATTAAGATCAGGGAATTGCGGTC,4.05
5,ATATGTAGCTTAAGGGTCATTCAGGTTGGTTCGC,5.26
6,ACTAGGAGGACAAAGGTCAGAGCTACGCCAGTGA,3.45
7,CGAACTAGGTCAAAGGACTGTGAAAGGCGACGTA,1.14
8,TTGAGTAGGTTACGGGGGCATTCAGGGATGAAGA,4.34
9,TAGCCTAGGTGATTGGGCCAGTATAGTACGCATC,-0.57
10,AGATTGAGGTTACCAAAGATCAGGGAAACGCTTG,1.39
11,CGAACAAGGTCAAAGGACAGTGAAAGGCGACGTA,3.93
12,TTACCAAGGTAAAAGGTCGTTGATGCACGCCTTG,2.6
13,GATACAGAGTCAGCTAGAGGCCAGAGTATGGAAA,-0.601
14,CAAACTAGGTCAAAGGACAGTGAAAGGCGACGTA,1.53
15,CCTACTGGGCCAAGGTCATTGCTCAGTCAAAGCA,3.19
16,CGAACTAGGTAACCAGGACAGTGAAGAGGTTGGA,-0.0408
17,CGAACTAGGTCACCAGGACAGTGAAGAGGTTGGA,1.93
18,CGTCCAAGGTCACCAGGTCAGTGAAAGCGACGTG,5.3
19,CCTTACGGTTCACTGACAGGTTATAGCATTTGGA,2.6
20,CTCGAAAGGTCGTGCTTAGGTGAGTATACCAAAC,3.36

row,Sequence,PBM binding z-score
1,CTATGTAGGTTAAGGGGGTCAATCAGTTTGAAAG,7.09
2,ATATGTAGGTAACATCCGGGTCATTCAGGCTATG,3.75
3,TCGATTAGGTTACGGGGGCATTCAGGGATGAAGA,4.31
4,CCTACTGGGCCAAAGGTCATTGACTCCAATGCTC,4.58
5,CCTTACGGGTCAAGGTTATATCACGGGTGGTACG,3.49
6,CGTCCAAGGTCAGCAGGTCAGAGAAAGCGACGTG,3.98
7,CCGAGTAGGTTACGAGGGGGAATTCAGTGCGAAT,1.7
8,TCGAGTAGGTTACGGGGGCCTTCAGGGATGAAGA,2.11
9,CAAACTAGGTCACGAAAGGTCAACGTCGAATGAC,6.9
10,AGTCAAAGTTCATCAAGGTAACGTAAGATATGCT,5.55
11,CCGAGTAGGTTACGATGGGGCATTCAGTGCGAAT,0.842
12,CCGAGTAGGTTACGAGGTGGCATTCAGTGCGAAT,0.516
13,GCTTACGGGTCAAAGGTTATAGTATGAATAGAAT,5.76
14,CTACGTAGGTTAAGGGGGTCATTCAGTTTGAAAG,7.58
15,ATCGAAAGGTCGTCGAGGTGAGTATACACCGTTT,5.7
16,ATATGTAGGATAGGGTCATTCAGAAAGTAGGGAA,3.79
17,CCGAGTAGGTTACGAGGGTGCATTCAGTGCGAAT,4.73
18,ACTAGTTGGTCAGCTGGGGTCACACACAATTCGG,4.93
19,CGTCTAAGGTCAAAGGTCAGTGAAGAGATGACGG,6.78
20,GATACAGGGTGAGCTAGAGGCCAGAGTATGGAAA,-0.523
